Assay outcomes deposited in PubChem by National Center for Advancing Translational Sciences (NCATS).
Rows were chosen to be rich in hits. Some 5.7% of all compounds tested hit in one or more screens of this group.
NPSR antag: qHTS Assay for Antagonists of the Neuropeptide S Receptor: cAMP Signal Transduction; CHO-NPSR cells, cAMP TR-FRET, antagonist mode; Potency, µM (titrated, usually from 38.3 µM), for inactives: at the highest dose activity change, negative = inhibition, most hits filed as inhibitors; hit rate 1% among 220,000; AID 1461, 2008; also: nearly all actives have a fitted effect of over 50% in size
B2AR arrestin: qHTS assay of beta-arrestin-biased ligands of beta2-adrenergic receptor; Beta-2 adrenergic receptor (Homo sapiens), P07550; beta-arrestin recruitment to beta2AR, cell-based reporter; Potency, µM (doses to about 46.1 µM), for inactives: at the top dose activation, actives largely listed as activators; hit rate 0.02% among 330,000; AID 492947, 2010;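 also: 0% = DMSO controls and full agonism = EC100 isoproterenol or metaproterenol; nearly all actives have a fitted effect of over 65% in size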
Gal4-VP16 FLuc: VP16 counterscreen qHTS for inhibitors of ROR gamma transcriptional activity; Drosophila S2 Gal4-VP16 UAS-luciferase, luminescence, 20 h; Potency, µM (doses to about 53.6 µM), inactives show top-dose activity, negative = inhibition, actives largely listed as inhibitors; hit rate 3.5% among 310,000; AID 2546, 2010;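 also: Gal4-VP16 expression switched on by copper sulfate through the metallothionein promoter; nearly all actives have a fitted effect of over 50% in size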
RORgamma inh: qHTS for inhibitors of ROR gamma transcriptional activity; hit rate 5.4% among 310,000; Potency, µM (doses to about 53.6 µM), for inactives: at the top dose activity change, negative = inhibition, usual class: inhibitors; Nuclear receptor ROR-gamma (Mus musculus), P51450; Drosophila S2 Gal4-RORgamma UAS-luciferase reporter, 20 h; AID 2551, 2010; also: nearly all actives have a fitted effect of over 60% in size
Target sequence (P51450 whole entry, looked up, the tested form may be a part): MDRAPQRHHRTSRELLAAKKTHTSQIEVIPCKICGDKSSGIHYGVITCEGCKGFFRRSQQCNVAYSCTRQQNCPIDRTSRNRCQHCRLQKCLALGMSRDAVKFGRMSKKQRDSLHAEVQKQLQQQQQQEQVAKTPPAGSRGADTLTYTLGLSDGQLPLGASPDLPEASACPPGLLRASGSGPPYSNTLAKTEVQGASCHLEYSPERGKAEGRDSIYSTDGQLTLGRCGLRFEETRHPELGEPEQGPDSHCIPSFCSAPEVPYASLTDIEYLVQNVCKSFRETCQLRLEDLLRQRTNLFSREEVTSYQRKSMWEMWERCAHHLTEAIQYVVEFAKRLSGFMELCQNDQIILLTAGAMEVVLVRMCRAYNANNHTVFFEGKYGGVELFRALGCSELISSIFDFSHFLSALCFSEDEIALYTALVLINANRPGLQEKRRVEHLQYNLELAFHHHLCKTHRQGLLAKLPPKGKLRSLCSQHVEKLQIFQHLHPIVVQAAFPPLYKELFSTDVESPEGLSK
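Stable Schneider cell line, Gal4 DNA-binding domain fused to ROR gamma, UAS-luciferase. Cmpd 1 hr RT → CuSO4 700 uM final → 20 hr RT → luciferase reagent 10 min → luminescence.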
The depositor's hits bear a star; ? = inconclusive; · = no result shown; [ ] = another dose, or the depositor's remark. Calls follow the shape of the dose curve; as a rule, active = well fitted curve in the direction sought with a large enough effect; inconclusive = small, poorly fitted or top-dose-only effect, or another doubt; inactive = no such curve, though single readings can be large; an effect the other way counts as inactive or inconclusive. Unless noted, % is scaled to controls: 0 for no effect and ±100 for the full control effect; potency is read from the fitted curve at half-maximal effect.

SMILES	NPSR antag	B2AR arrestin	Gal4-VP16 FLuc	RORgamma inh
O=C(c1csnn1)N1CCC2(CC1)CCN(C(c1ccccc1)c1ccccc1)CC2	·	·	-8.3%	-0.6%
CC(C)(C)N1NC2(CCCCC2)NC1=S	7.1%	-0.4%	-1.6%	20.2%
N=C1C(=O)OCC1c1ccccc1NC(=O)CN1CCOCC1 (stereo not drawn)	6.6%	0.1%	-11.8%	-8.8%
CC(C)CCc1noc(CN2CCN(c3ccc(Cl)cn3)CC2)n1	42.1%	-1.1%	-20.4%	4.3%
O=C(NC(=S)Nc1ccc2c(c1)OCCO2)c1cccc(Br)c1	-3.5%	5.2%	?	5.01µM*
FC(F)Sc1ccc(N=C2NN=C(c3ccc4c(c3)OCCO4)CS2)cc1	-8.3%[46.1 µM]	0.3%	4.9%	-19.7%
CN(C)c1ccc(C(=S)N2CCCCC2)cc1	16.2%	-1.2%	0.5%	11.2µM*
CC(C)CN1CC2(CCN(C(=O)c3ccco3)CC2)C1	·	·	0.4%	22.3%
O=C(CC(Sc1ccc(Br)cc1)C(=O)O)c1ccc(Br)cc1 (stereo not drawn)	·	0.3%	?	14.1µM*
Cc1cccc(NC(=S)N(C)C2CCCCC2)c1	-15.2%	-0.7%	17.8µM*	11.2µM*
CCOc1ccc2[nH]c3c(NCCN(C)C)ncnc3c2c1	·	0.2%	25.0%	5.0%
C#CCCCO/N=C1/C[C@@H](O)[C@@H](O)[C@@H]2[C@@H]3C(=O)N(c4cccc(Oc5ccccc5)c4)C(=O)[C@H]3CC[C@@H]12	·	·	4.9%[10 µM]	0.6%[10 µM]
CCN(CC)Cc1nc2c(c(=O)[nH]1)C1(CCCC1)Cc1ccccc1-2	22.4%[46.1 µM]	0.1%	11.2µM*	2.82µM*
CCCC(=O)NC(c1cccs1)c1cc(Cl)c2cccnc2c1O (stereo not drawn)	?	0.2%	0.501µM*	0.398µM*
CC(=O)N/N=C(/C)c1ccc(NC(=O)c2csc(C)c2C)cc1	·	-0.3%	6.0%	-30.8%
O=c1c2cc(Cl)ccc2[nH]c(=S)n1Cc1cccs1	-38.7%	-0.9%	4.47µM*	2µM*
CCC(=O)NC(=S)Nc1cccc(NC(=O)c2ccccc2)c1	-8.9%	-0.7%	?	5.01µM*
Cc1cc(Br)ccc1NC(=O)CNC(=O)CN(C)C1CCS(=O)(=O)C1 (stereo not drawn)	·	0.1%	·	·
CCN(CC)CCOCCOC(=O)C(CC)(CC)c1ccccc1 (tested in a mixture with another compound)	·	·	-15.4%	1.3%[10 µM]
Fc1cccc(C2NC(=S)NC3=C2N2CCC3CC2)c1 (stereo not drawn)	0.5%[46.1 µM]	0.4%	-9.3%	-34.6%
Cc1ccc(C(=O)NC(=S)N2CCN(C)CC2)cc1	2.5%[46.1 µM]	-0.3%	7.08µM*	0.0%
CN(CCCC(=O)Nc1ccncc1)S(=O)(=O)c1ccc(Cl)cc1	-0.1%[46.1 µM]	-0.9%	15.8µM*	25.0%
COc1ccc(OC)c(NC(=O)Cc2csc(NC(=O)Nc3ccccc3OC)n2)c1	·	-0.2%	·	·
O=[N+]([O-])c1ccccc1/C=C/C=N/n1c(-c2ccco2)n[nH]c1=S	-33.6%	-0.9%	6.3%	8.91µM*
FC(F)(F)c1ccccc1-c1ccc2ncnc(NCCN3CCOCC3)c2c1	·	·	8.0%	8.2%
SMILES	NPSR antag	B2AR arrestin	Gal4-VP16 FLuc	RORgamma inh
CCc1nnc2c(NCCc3ccccc3)nc3ccccc3n12	·	-1.0%	2.7%	22.8%
CC(=O)CSc1nnc(-c2ccc3c(c2)OCO3)o1	1.0%[46.1 µM]	0.1%	15.8µM*	12.6µM*
CCCn1c(COc2ccccc2OC)nc2ccccc21	·	-0.8%	?	10µM*
C=CCN1C(=O)N/C(=C/c2ccc(N3CCOCC3)o2)C1=O	-42.8%	?	5.01µM*	7.08µM*
Cn1cnnc1Sc1ccc(/C=C/C(=O)c2ccc(O)cc2)cc1[N+](=O)[O-]	-45.5%	0.1%	?	10µM*
C/C(=N/NC(=O)OC(C)(C)C)c1ccco1	12.0%	0.1%	-6.4%	-39.4%
Cc1ccc(F)c(NC(=S)Nc2cccc3ccccc23)c1	·	2.9%	?	11.2µM*
COc1ccc(CNC(=S)Nc2ccc(S(N)(=O)=O)cc2)cc1	2.6%	-0.4%	3.3%	33.1%
COc1cccc(Cc2n[nH]c(=S)n2Cc2ccco2)c1	?	0.0%	-25.1%	3.55µM*
Cc1c(N2C(=O)c3ccccc3C2(O)c2ccccc2)c(=O)n(-c2ccccc2)n1C (stereo not drawn)	4.4%	-0.4%	-0.8%	-17.4%
CCCOCc1ccc(O)c2ncccc12	-38.6%	?	3.55µM*	1.26µM*
CN1c2ccccc2-c2nc3ccccc3n2C1c1ccncc1 (stereo not drawn)	-26.3%[46.1 µM]	-0.2%	8.8%	-29.7%
Cc1cc(C(=O)N2CCc3ccccc3C2)n[nH]1	·	-0.3%	19.8%	3.8%
Cc1cnc(NC(=O)c2sc3ccccc3c2Cl)s1	-21.5%	-1.9%	5.01µM*	2µM*
COc1ccc(/C=C/N(CCc2ccc(OC)c(OC)c2)C(=O)c2ccccn2)cc1	·	·	5.1%[10 µM]	36.6%[10 µM]
